Assay [1] in a line: qHTS assay to identify small molecule agonists of the estrogen receptor alpha (ER-alpha) signaling pathway in the presence of an antagonist - cell viability counter screen (AID 1259386).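 Also: series mostly up to about 92 µM; cells exposed to compounds for 22 h at 37 °C before the viability read; nearly all actives have a fitted effect of over 30% in size.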 A digest of the protocol: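 The test measures whether compounds kill ER-alpha reporter cells (VM7Luc4E2) under antagonist co-treatment (ICI-182,780, 10.0nM). Fluorescence from CellTiter-Fluor is read after a 22hr exposure.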
For orientation: In qHTS, concentration-response curves come from the screen itself.

Assay [2] addresses Progesterone receptor (Homo sapiens) (UniProt P06401). As to the kind of experiment: qHTS assay to identify small molecule agonists of the progesterone receptor (PR) signaling pathway (AID 1346784; calls by dose curve; also: nearly all actives have a fitted effect of over 30% in size). A digest of the protocol: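 Agonist qHTS: compounds pinned onto 3,000 PR-UAS-bla HEK 293T cells per well in charcoal-stripped serum medium, 16hr at 37C, then beta-lactamase activity measured by LiveBLAzer FRET fluorescence after 2 hours at room temperature.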

Assay [3] is described as follows: qHTS assay to identify small molecule antagonists of the TGF-beta/Smad signaling pathway - cell viability counter screen (AID 1346824). Also: nearly all actives have a fitted effect of over 50% in size. Also: potency is read from the fitted curve at half-maximal effect. A digest of the protocol: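 Cytotoxicity counter-screen run in the same wells as the beta-lactamase Smad reporter read: CellTiter-Glo luminescence after 30 min at room temperature. HEK 293T SBE-bla cells had 5 hr compound exposure at 37 C with TGF-beta1 (0.25 ng/mL stock).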

Assay [4] is described as follows: qHTS assay to identify small molecule agonists of the TGF-beta/Smad signaling pathway - cell viability counter screen (AID 1346829). Also: top concentration of the series differs between compounds; nearly all actives have a fitted effect of over 45% in size. An outline of the steps:
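In parallel with the Smad reporter read, viability of HEK 293T cells stably carrying SBE-bla is quantified by ATP luminescence following 5 hr compound treatment.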

A short description of assay [5]: qHTS assay to identify small molecule agonists of the TGF-beta/Smad signaling pathway (AID 1346859; active = well fitted activation curve with a large enough effect in the signal ratio in the repeat runs, not every such curve was filed as active; the % refers to the signal ratio; also: series mostly up to about 77 µM). An outline of the steps:
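Fluorescence (ex 405 nm; em 460 and 530 nm) was read 2 h after LiveBLAzer FRET substrate at RT. The preceding compound treatment of overnight-plated SBE-bla HEK293T cells lasted 5 h at 37 C.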

For assay [6], the target named is Thyrotropin-releasing hormone receptor (Homo sapiens) (UniProt P34981). Put plainly: qHTS assay to identify small molecule antagonists of the thyrotropin-releasing hormone receptor (TRHR) signaling pathway (AID 1346877; active = well fitted inhibition curve with a large enough effect in the repeat runs, not every such curve was filed as active; also: potency is read from the fitted curve at half-maximal effect; as to activity, negative = inhibition: series mostly up to about 51 µM). A digest of the protocol: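 Overnight-plated (18 h, 37 °C) HEK293 cells expressing TRHR were dye-loaded 2 h, treated with compound, then stimulated with TRH at 1 nM final. Fluorescence intensity was captured every second for 3 min.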
Chain of Thyrotropin-releasing hormone receptor (Homo sapiens) (P34981 whole entry, looked up): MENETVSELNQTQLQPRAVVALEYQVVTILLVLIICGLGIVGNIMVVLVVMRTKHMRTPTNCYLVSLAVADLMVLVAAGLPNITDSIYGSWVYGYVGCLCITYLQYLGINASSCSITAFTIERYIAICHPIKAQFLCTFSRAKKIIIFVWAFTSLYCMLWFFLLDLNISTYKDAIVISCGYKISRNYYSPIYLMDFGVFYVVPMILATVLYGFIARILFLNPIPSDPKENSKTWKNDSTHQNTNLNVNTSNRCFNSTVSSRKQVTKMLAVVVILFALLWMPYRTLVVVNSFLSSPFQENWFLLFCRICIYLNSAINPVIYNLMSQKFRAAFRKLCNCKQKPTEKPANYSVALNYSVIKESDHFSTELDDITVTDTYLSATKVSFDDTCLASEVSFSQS

For assay [7] the target is unchanged. As to the kind of experiment: qHTS assay to identify small molecule agonists of the thyrotropin-releasing hormone receptor (TRHR) signaling pathway (AID 1346891; calls by dose curve; also: series mostly up to about 58 µM). An outline of the steps:
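Agonist-mode intracellular calcium readout: kinetic fluorescence over 3 min at 1 s intervals after compound addition to TRHR-HEK293 cells (18 h seeded, 2 h dye-loaded at 37 C). Fifteen concentrations, triplicates.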

Assay [8] in a line: Human pregnane X receptor (PXR) small molecule agonists, qHTS cell viability counter screen (AID 1346977). Also: nearly all actives have a fitted effect of over 50% in size. A digest of the protocol:
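Same-well viability read: CellTiter-Fluor added after 23 hr compound exposure, fluorescence measured 1 hr later. Cells were PXR-Luc HepG2 seeded at 2,000/well in 5% charcoal-stripped FBS medium, rested 5 hr before dosing at 37 C.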

Assay [9] can be described thus: Caspase-3/7 induction in HepG2 cells by small molecules, qHTS assay (AID 1346978). Also: nearly all actives have a fitted effect of over 15% in size. An outline of the steps: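 Caspase-3/7 induction was measured by Caspase-Glo 3/7 luminescence (30 min, room temperature) after a 17 hr compound exposure of wild-type HepG2 cells seeded at 2,000 per well and pre-incubated 5 hr.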
Assay [10] is described as follows: Caspase-3/7 induction in CHO-K1 cells by small molecules, qHTS cell viability counter screen (AID 1346979). Also: nearly all actives have a fitted effect of over 35% in size. Also: potency is read from the fitted curve at half-maximal effect. A digest of the protocol:
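Cytotoxicity counter screen: CellTiter-Fluor added to compound-treated wild-type CHO-K1 cells at 16 h (37C, 5% CO2), fluorescence measured 1 h later; same wells as caspase-3/7 measurement.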

Assay [11] can be described thus: Caspase-3/7 induction in CHO-K1 cells by small molecules, qHTS assay (AID 1346980). Also: nearly all actives have a fitted effect of over 15% in size. A digest of the protocol:
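Luminescent Caspase-Glo 3/7 read (30min, room temperature) quantified apoptosis induction. Cells were wild-type CHO-K1, treated with compound for 17hr at 37 C and 5% CO2.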

The nature of assay [12]: Caspase-3/7 induction in HepG2 cells by small molecules, qHTS cell viability counter screen (AID 1346981). Also: nearly all actives have a fitted effect of over 30% in size. Also: potency is read from the fitted curve at half-maximal effect. As to activity change, negative = cytotoxicity: series mostly up to about 92 µM. An outline of the steps:
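Treatment of HepG2 cells with DMSO-delivered compounds ran 16 hr at 37 C following a 5-hr pre-incubation of 2,000 cells/well. CellTiter-Fluor fluorescence, read after 1 hr, served as the viability measure in a qHTS format.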

Assay [13] deals with Cytochrome P450 2D6 (Homo sapiens) (UniProt P10635). As to the kind of experiment: Cytochrome P450 Family 2 Subfamily D Member 6 (CYP2D6) small molecule antagonists: luciferase reporter qHTS assay (AID 1671196). Also: nearly all actives have a fitted effect of over 50% in size. Also: potency is read from the fitted curve at half-maximal effect. As to activity change, negative = inhibition: series mostly up to about 120 µM. An outline of the steps:
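Chemicals tested for interference with CYP2D6 activity; proluciferin substrate, NADPH regeneration, 1 h at room temperature, luminescent detection.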
(In a reporter assay the amount or activity of a reporter protein is the signal.)

The nature of assay [14]: qHTS assay to identify small molecule antagonists of the progesterone receptor (PR) signaling pathway - cell viability counter screen (AID 1346798). Also: nearly all actives have a fitted effect of over 50% in size. Also: potency is read from the fitted curve at half-maximal effect. As to activity change, negative = cytotoxicity: series mostly up to about 92 µM. A digest of the protocol: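 Cytotoxicity read as CellTiter-Glo luminescence (30 min, room temperature) in the same wells as the beta-lactamase readout. HEK293T PR-UAS-bla cells in charcoal-stripped 2% FBS received compound and R5020, then 16 h at 37C, 5% CO2.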

Assay [15] is described as follows: qHTS assay to identify small molecule agonists of the progesterone receptor (PR) signaling pathway - cell viability counter screen (AID 1346799; calls by dose curve; also: nearly all actives have a fitted effect of over 45% in size; also: potency is read from the fitted curve at half-maximal effect). An outline of the steps:
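Cytotoxicity measured by CellTiter-Glo luminescence (30 min, RT) in the same wells as the PR beta-lactamase agonist read. Those HEK293T cells had 16 h compound treatment at 37 C in 2% charcoal-stripped FBS medium.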

The target in assay [16] is Nuclear receptor subfamily 1 group I member 2 (Homo sapiens) (UniProt O75469). Put plainly: Human pregnane X receptor (PXR) small molecule agonists, qHTS assay (AID 1346982). Also: nearly all actives have a fitted effect of over 35% in size. Also: potency is read from the fitted curve at half-maximal effect. A digest of the protocol: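 Stable HepG2 line reporting PXR-mediated CYP3A4 expression via luciferase. Treatment: 24 hr with compounds in DMSO at 37 C. Detection: ONE-Glo luminescence.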
Chain of Nuclear receptor subfamily 1 group I member 2 (Homo sapiens) (O75469 whole entry, looked up): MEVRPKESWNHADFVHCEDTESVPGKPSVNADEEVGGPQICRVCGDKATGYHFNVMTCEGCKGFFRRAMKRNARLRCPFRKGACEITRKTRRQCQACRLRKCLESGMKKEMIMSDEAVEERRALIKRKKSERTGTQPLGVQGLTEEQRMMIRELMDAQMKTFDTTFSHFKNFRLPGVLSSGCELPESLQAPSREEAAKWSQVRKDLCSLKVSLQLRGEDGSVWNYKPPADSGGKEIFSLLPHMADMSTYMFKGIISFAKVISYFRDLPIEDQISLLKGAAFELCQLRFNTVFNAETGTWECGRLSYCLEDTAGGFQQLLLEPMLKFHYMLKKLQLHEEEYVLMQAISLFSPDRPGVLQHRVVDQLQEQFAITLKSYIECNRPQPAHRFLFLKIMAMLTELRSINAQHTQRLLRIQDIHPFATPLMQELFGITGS
In assay [17] the target is Nuclear receptor subfamily 1 group I member 2 (Rattus norvegicus) (UniProt Q9R1A7). As to the kind of experiment: Rat pregnane X receptor (rPXR) activation by small molecules, qHTS assay (AID 1346983). Also: nearly all actives have a fitted effect of over 20% in size. To be noted: rPXR luciferase reporter cells, One-Glo luminescence, 24 h; stronger effect = higher value. An outline of the steps: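 Luminescent readout (One-Glo luciferase, 30 min room temperature) followed 24 hr compound treatment at 37 C of rPXR cells plated 2,000 per well and preincubated 5hr; qHTS format with compounds delivered in DMSO.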
Chain of Nuclear receptor subfamily 1 group I member 2 (Rattus norvegicus) (Q9R1A7 whole entry, looked up): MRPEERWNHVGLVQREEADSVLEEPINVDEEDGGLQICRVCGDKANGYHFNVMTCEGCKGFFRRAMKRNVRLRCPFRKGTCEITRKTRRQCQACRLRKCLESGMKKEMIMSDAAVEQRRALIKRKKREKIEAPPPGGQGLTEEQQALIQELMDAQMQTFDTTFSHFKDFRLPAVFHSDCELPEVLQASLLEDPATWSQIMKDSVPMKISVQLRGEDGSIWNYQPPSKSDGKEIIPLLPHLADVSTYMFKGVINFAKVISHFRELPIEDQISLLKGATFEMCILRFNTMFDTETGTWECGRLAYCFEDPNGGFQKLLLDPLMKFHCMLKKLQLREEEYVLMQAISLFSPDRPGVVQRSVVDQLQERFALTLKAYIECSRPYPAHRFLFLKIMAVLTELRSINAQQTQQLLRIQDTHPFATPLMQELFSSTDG

Assay [18] has as its target Nuclear receptor subfamily 1 group I member 2 (Homo sapiens) (UniProt O75469). As to the kind of experiment: Human pregnane X receptor (PXR) activation by small molecules, qHTS assay (AID 1346985). Also: nearly all actives have a fitted effect of over 40% in size. A digest of the protocol: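 DPX-2 cells (HepG2 co-transfected with a PXR response element and a CYP3A4-promoter luciferase construct) were seeded at 2,000 per well, rested 5 hr at 37C, then exposed to DMSO-dissolved compounds for 24 hr. Activation was read as luciferase luminescence.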

Assay [19] concerns the target Progesterone receptor (Homo sapiens) (UniProt P06401). As to the kind of experiment: qHTS assay to identify small molecule antagonists of the progesterone receptor (PR) signaling pathway (AID 1346795; active = well fitted inhibition curve with a large enough effect in the signal ratio in the repeat runs, not every such curve was filed as active; the % refers to the signal ratio). An outline of the steps:
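Antagonist mode with agonist R5020 at 1 nM final and 16 hr incubation at 37C. Reporter was beta-lactamase driven by UAS in HEK293T (PR-UAS-bla), 2% charcoal-stripped serum; signal from LiveBLAzer FRET substrate, 2 hr at room temperature.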

Structures are written as SMILES. Where “and” joins values, the source holds several entries; their conditions need not be identical. Equal values may be shown once. Results filed as inconclusive are left out. Some structures have more than one record in an assay (separate samples or runs), and their calls can disagree. Calls of active or inactive are those of the source. Unless noted, calls follow the shape of the dose curve; as a rule, active = well fitted curve in the direction sought with a large enough effect in the repeat runs; inconclusive = weak or mixed curves; inactive = no such curve, though single readings can be large; an effect the other way counts as inactive or inconclusive.
% is scaled to controls: 0 for no effect and ±100 for the full control effect.

Chain of Progesterone receptor (Homo sapiens) (P06401 whole entry, looked up): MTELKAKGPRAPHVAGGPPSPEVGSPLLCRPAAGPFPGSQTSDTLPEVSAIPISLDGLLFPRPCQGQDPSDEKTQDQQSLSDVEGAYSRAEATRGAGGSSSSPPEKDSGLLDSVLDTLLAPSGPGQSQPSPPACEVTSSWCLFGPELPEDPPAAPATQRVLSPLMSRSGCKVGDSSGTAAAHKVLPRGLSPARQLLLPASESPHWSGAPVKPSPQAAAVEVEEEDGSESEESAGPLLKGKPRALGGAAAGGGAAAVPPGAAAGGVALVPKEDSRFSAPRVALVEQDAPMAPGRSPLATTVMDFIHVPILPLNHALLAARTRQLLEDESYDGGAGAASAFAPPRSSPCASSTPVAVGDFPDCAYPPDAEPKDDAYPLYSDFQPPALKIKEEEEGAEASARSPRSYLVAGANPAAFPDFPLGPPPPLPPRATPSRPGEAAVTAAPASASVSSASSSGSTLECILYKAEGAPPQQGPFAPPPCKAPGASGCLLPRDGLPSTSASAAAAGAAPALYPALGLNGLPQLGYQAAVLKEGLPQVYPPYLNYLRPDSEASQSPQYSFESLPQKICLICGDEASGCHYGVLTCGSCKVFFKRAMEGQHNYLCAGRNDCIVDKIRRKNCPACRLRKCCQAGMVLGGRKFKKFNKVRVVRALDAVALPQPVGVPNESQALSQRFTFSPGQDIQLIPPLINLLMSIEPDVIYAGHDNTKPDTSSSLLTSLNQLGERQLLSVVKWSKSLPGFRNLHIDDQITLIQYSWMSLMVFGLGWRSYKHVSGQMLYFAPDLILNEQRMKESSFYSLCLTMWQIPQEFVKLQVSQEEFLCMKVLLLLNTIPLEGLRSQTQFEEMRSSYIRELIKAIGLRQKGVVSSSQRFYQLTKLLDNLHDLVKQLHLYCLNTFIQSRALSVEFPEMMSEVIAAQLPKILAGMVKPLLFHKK
Chain of Cytochrome P450 2D6 (Homo sapiens) (P10635 whole entry, looked up): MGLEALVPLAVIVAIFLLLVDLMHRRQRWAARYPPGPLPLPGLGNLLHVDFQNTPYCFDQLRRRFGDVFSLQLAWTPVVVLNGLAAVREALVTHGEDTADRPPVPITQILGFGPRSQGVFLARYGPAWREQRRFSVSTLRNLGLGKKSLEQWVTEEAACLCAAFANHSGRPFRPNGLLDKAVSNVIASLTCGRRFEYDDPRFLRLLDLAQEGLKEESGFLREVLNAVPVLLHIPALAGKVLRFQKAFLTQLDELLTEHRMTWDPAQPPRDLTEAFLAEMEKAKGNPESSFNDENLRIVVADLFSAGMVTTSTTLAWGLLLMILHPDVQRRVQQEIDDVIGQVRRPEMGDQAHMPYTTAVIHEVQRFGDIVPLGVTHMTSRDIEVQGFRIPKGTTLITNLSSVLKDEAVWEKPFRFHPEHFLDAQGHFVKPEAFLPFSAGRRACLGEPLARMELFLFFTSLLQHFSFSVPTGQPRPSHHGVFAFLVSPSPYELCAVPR

Take `Oc1ccccc1O`: the Potency result in assay [1], in [2], in [3], in assay [4], in [5] and in [6] was “inactive” throughout. In addition, the Potency result in assay [8], in [9], in [11], in [12] and in assay [13] was “inactive” in each case. Further, the call in assay [7] was inactive. Further, in assay [10], the Potency is 27.6 µM (active) and 21.7 µM (active).

Consider `CCCCCCCCCCCCCCCC[N+](C)(C)CC`, for which the Potency result in assay [1], in assay [2], in [9], in assay [11], in assay [16] and in assay [18] was “inactive” throughout. For the same molecule, the Potency in assay [14] is 68.8 µM (active); in [15], 68.8 µM (active); in assay [3] it was 43.8 µM (active); in assay [6] it was 30.2 µM (active) and inactive; in assay [10], 43.4 µM (active) and 29.8 µM (active); in assay [12], 61.3 µM (active). Also, the Potency in [13] was 566 nM (active) and 871 nM (active). The molecule was called inactive in [7]. Besides, the max activation in assay [17] is -22.3% (inactive).

As for `C[C@H]1NCc2cc(-c3ccc4c(=O)c(C(=O)O)cn(C5CC5)c4c3OC(F)F)ccc21`, the activity change, negative = cytotoxicity was 1.35% [at 19 µM] (inactive) in [1]; -2.19% [at 18.9 µM] (inactive) in [14]; -10.9% [at 19 µM] (inactive) in assay [15]; 0.347% [at 15.8 µM] (inactive) in [4]; 2.7% [at 19 µM] (inactive) in assay [8]; 0.359% [at 19 µM] (inactive) in [10]. Besides, the activity change, negative = cytotoxicity in [12] was -1.4% [at 19 µM] (inactive). Besides, in assay [19], the activity change, negative = inhibition was 2.98% [at 18.9 µM] (inactive). The viability change, negative = cytotoxic in [3] is -2.18% [at 15.8 µM] (inactive). Further, the activation in assay [5] was -4.87% [at 15.8 µM] (inactive); in assay [7], 0.004% [at 11.8 µM] (inactive). The activity, negative = inhibition in assay [6] was 5.68% [at 10.5 µM] (inactive). In addition, in [9], the caspase activation was -1.73% [at 19 µM] (inactive).

In the case of `CCCCC(CC)CN1CN(CC(CC)CCCC)CC(C)(N)C1` (centres undefined), the Potency result in [1], in assay [19], in assay [14], in assay [3], in assay [4] and in assay [5] was “inactive” each time. Besides, the Potency entry in assay [6], in assay [8], in [9], in assay [10], in assay [11] and in assay [12] was “inactive” throughout. In addition, the Potency entry in assay [18] was “inactive”. Also, the result in assay [7] was inactive. The Potency is 21.1 µM (active) in assay [16] and 309 nM (active) in assay [13]. The max activation in [17] is -2.15% (inactive).

Consider `ClCCl`, for which the Potency result in assay [1], in assay [19], in [14], in [15], in [3] and in assay [4] was “inactive” throughout. Besides, the Potency entry in assay [5], in [6], in [8], in [9], in assay [10] and in [11] was “inactive” each time. For the same molecule, the Potency result in assay [12], in assay [16] and in assay [13] was “inactive” each time. Besides, in assay [7], the call was inactive.

For the molecule `CCOC(=O)Cn1cccc1-c1nc(-c2ccc(OC)cc2)c(-c2ccc(OC)cc2)s1`, the Potency result in assay [1], in [19], in assay [14], in assay [3], in [4] and in assay [5] was “inactive” each time. For the same molecule, the Potency entry in assay [6], in assay [8], in [9], in assay [10] and in assay [11] was “inactive” each time. In addition, in assay [7], the molecule was classed as inactive.

Regarding `CN(C)C(=O)COC(=O)Cc1ccc(OC(=O)c2ccc(N=C(N)N)cc2)cc1`, the Potency entry in assay [1], in assay [19], in [14], in assay [15], in [3] and in assay [4] was “inactive” throughout. Moreover, the Potency result in assay [5], in assay [6], in assay [8], in assay [9], in assay [10] and in assay [11] was “inactive” throughout. Also, the Potency result in assay [12], in [16], in [18] and in assay [13] was “inactive” throughout. Further, the molecule was called inactive in assay [7]. For the same molecule, the max activation in [17] is -2.55% (inactive).

(Values after PubChem BioAssay (Tox21).)
